Measured values from PubChem BioAssay AID1159580 (chemical genetic matrix, 2015).
Hit rate of the full screen: of about 5,500 compounds, about 2,000 (36%) were called active. Inconclusive results (about 18%) are left out. Cut-off read from the data, not from the text of the source: active = normalized growth mostly below about 0.91 (no sharp cut-off); inconclusive = no clear call, values can overlap the other calls; inactive = mostly above about 0.92. Some of the results follow.

Assay: chemical genetic growth profiling, strain panel (AID 1159580);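 note: tested at 20 µM; growth read once vehicle control cultures reached saturation at 30 °C; 1 = growth at the plate median or of vehicle wells; lower values mean less growth of the strain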
Conditions: S. cerevisiae deletion strains, growth OD

Measured: normalized growth

CCC1OC(=O)[C@H](C)C(=O)[C@H](C)[C@@H](OC2O[C@H](C)C[C@H](N(C)C)[C@H]2O)[C@](C)(OC)C2(CCCn3cnc(-c4cccnc4)c3)C[C@@H](C)C(=O)[C@H](C)[C@H]3N(C2)C(=O)O[C@]13C (stereo partly drawn)
inactive: locus YAL013W, strain DEP1, hits give low values 1 | locus YAL021C, strain ccr4, hits give low values 0.973 | locus YAL026C, strain drs2, hits give low values 0.976 | locus YAL030W, strain snc1, hits give low values 0.981 | locus YBL061C, strain skt5, hits give low values 0.98 | locus YBR009C, strain hhf1, hits give low values 0.962 | locus YBR021W, strain FUR4, hits give low values 1 | locus YBR023C, strain chs3, hits give low values 0.998 | locus YBR171W, strain sec66, hits give low values 0.984 | locus YBR229C, strain ROT2, hits give low values 1 | locus YBR231C, strain swc5, hits give low values 0.984 | locus YBR279W, strain paf1, hits give low values 0.996 | locus YCL011C, strain gbp2, hits give low values 0.981 | locus YCL016C, strain dcc1, hits give low values 0.975 | locus YCL029C, strain bik1, hits give low values 1 | locus YCL069W, strain vba3, hits give low values 0.979 | locus YCR088W, strain abp1, hits give low values 0.979 | locus YDL005C, strain med2, hits give low values 0.989 | locus YDL035C, strain GPR1, hits give low values 1.01 | locus YDL040C, strain nat1, hits give low values 0.982 | locus YDL074C, strain BRE1, hits give low values 1.02 | locus YDL101C, strain DUN1, hits give low values 1.01 | locus YDL134C, strain PPH21, hits give low values 1.01 | locus YDL185W, strain tfp1, hits give low values 1.01 | locus YDL192W, strain arf1, hits give low values 1.01 | locus YDR001C, strain nth1, hits give low values 0.983 | locus YDR069C, strain doa4, hits give low values 0.996 | locus YDR101C, strain arx1, hits give low values 0.985 | locus YDR137W, strain rgp1, hits give low values 0.937 | locus YDR150W, strain NUM1, hits give low values 1.01 | locus YDR159W, strain sac3, hits give low values 0.96 | locus YDR162C, strain NBP2, hits give low values 1.02 | locus YDR195W, strain ref2 0.968 | locus YDR297W, strain sur2, hits give low values 0.982 | locus YDR318W, strain mcm21, hits give low values 1 | locus YDR334W, strain swr1, hits give low values 0.977 | locus YDR335W, strain msn5, hits give low values 0.976 | locus YDR388W, hits give low values 1.01 | locus YDR392W, strain spt3, hits give low values 0.936 | locus YDR502C, strain sam2, hits give low values 0.991 | locus YEL003W, strain gim4, hits give low values 0.958 | locus YEL037C, strain rad23, hits give low values 0.975 | locus YEL061C, strain CIN8 (second series), hits give low values 0.983 | locus YEL061C, strain CIN8, hits give low values 1 | locus YER015W, strain faa2, hits give low values 0.987 | locus YER016W, strain bim1, hits give low values 0.992 | locus YER110C, hits give low values 0.993 | locus YER111C, strain swi4, hits give low values 0.964 | locus YER155C, strain BEM2 (second series), hits give low values 1.02 | locus YER155C, strain BEM2, hits give low values 1.01 | locus YER167W, strain BCK2, hits give low values 1.01 | locus YFR010W, strain ubp6, hits give low values 0.995 | locus YGL078C, strain dbp3, hits give low values 1.01 | locus YGL086W, strain mad1, hits give low values 0.995 | locus YGL167C, strain pmr1, hits give low values 0.986 | locus YGL173C, strain kem1, hits give low values 0.975 | locus YGL227W, strain vid30, hits give low values 0.978 | locus YGL240W, strain doc1, hits give low values 0.994 | locus YGL248W, strain PDE1, hits give low values 1 | locus YGL253W, strain hxk2, hits give low values 0.965 | locus YGR078C, strain PAC10, hits give low values 1.03 | locus YGR135W, strain pre9, hits give low values 0.993 | locus YGR229C, strain SMI1, hits give low values 1.01 | locus YGR252W, strain gcn5, hits give low values 0.965 | locus YHR013C, strain ard1, hits give low values 0.96 | locus YHR027C, strain rpn1, hits give low values 0.99 | locus YHR030C, strain SLT2, hits give low values 0.999 | locus YHR079C, strain IRE1 (second series), hits give low values 0.991 | locus YHR094C, strain hxt1, hits give low values 1 | locus YHR129C, strain ARP1, hits give low values 1 | locus YHR142W, strain chs7, hits give low values 0.973 | locus YHR200W, strain rpn10, hits give low values 1 | locus YIL066C, strain RNR3, hits give low values 1.01 | locus YIL073C, strain SPO22, hits give low values 0.991 | locus YIL125W, strain kgd1, hits give low values 1 | locus YIR030C, strain dcg1, hits give low values 0.999 | locus YJL092W, strain hpr5, hits give low values 0.979 | locus YJL095W, strain BCK1 (second series), hits give low values 0.995 | locus YJL095W, strain BCK1, hits give low values 1 | locus YJL115W, strain asf1, hits give low values 0.973 | locus YJL129C, strain trk1, hits give low values 1.01 | locus YJL134W, strain LCB3, hits give low values 1.01 | locus YJL154C, strain vps35, hits give low values 0.977 | locus YJL164C, strain tpk1, hits give low values 0.977 | locus YJL166W, strain qcr8, hits give low values 0.998 | locus YJL168C, strain set2, hits give low values 0.999 | locus YJL187C, strain SWE1 (second series), hits give low values 0.999 | locus YJL187C, strain SWE1, hits give low values 0.984
